This is one part of a sample in which hits are shown more often than they occur.
Pf Dd2 inh: Plasmodium falciparum Dd2 growth inhibition; P. falciparum Dd2 growth, SYBR Green, 72 h; Potency, µM (highest dose often 28.9 µM), for the others: top-dose activity, negative = inhibition, actives largely listed as inhibitors; actives 4.3% (n = 120,000); AID 1347417; active = well fitted inhibition curve with a large enough effect;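 also: plate controls were DMSO vehicle for no effect and reference drug for full effect; nearly all actives have a fitted effect of over 65% in size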
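Infected erythrocytes (Dd2, 0.3% parasitemia, 2.5% hematocrit final) are added to compound in RPMI-1640/Albumax II medium, grown 72 h at 37C in low oxygen, then lysed with saponin/Triton-X containing SYBR Green and read by fluorescence.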
* = called active by the depositor; i = inactive; [ ] = remark or other dose. Potency is read from the fitted curve at half-maximal effect.

SMILES | Pf Dd2 inh
C[S+](=O)([O-])c1ccc(-c2nccc3c(=O)cc(-c4cccnc4)oc23)cc1 | -7.7%[44.1 µM]
CC1=C[C@@H](CC#N)[C@H](C(C)C)C[C@H]1CC(=O)N1CCC(C)CC1 | -4.0%[44.1 µM]
COc1ccc(Nc2c3c(nc4ccc(NC(=O)c5ccc(F)cc5)cc24)CCCC3)cc1OC | 3.98µM*
C[S+](=O)([O-])c1ccc(-c2nc(C(=O)N3CCCC3)n3ccncc23)cc1 | 12.6µM*
O=C(Cc1ccsc1)N1CCC2(CC1)N=C(c1ccc(Cl)cc1)NO2 | -8.2%
CC1(C)[C@H](Cc2cc(COc3ccccc3)on2)C[C@@H]1NC1CCC1 | 11.2µM*
Cc1ccc(C(CC(=O)N2CCC(C)CC2)c2cn(C)c3ccccc23)cc1 (configuration not stated) | -26.8%
O=C(NCc1cccs1)C1CCN(C(=O)c2ncn3c2COC(c2ccccc2)C3)CC1 (configuration not stated) | i
COc1ccc(S(=O)(=O)N(CC(=O)NCCSCc2ccccc2)c2ccc(C)cc2)cc1 | -12.0%
CCNC(=O)NCCc1ncc(C)n1CC1CC1 | 2.8%
COc1ccc(C)cc1NC(=O)N1CCC(CN2CCC(C)CC2)CC1 | 1.9%
Cc1ccc(C(=O)Nc2ccc(-c3nnc4n3CCCC4)cc2)s1 | 5.62µM*
CCOC(=O)c1ccc(NC(=O)CC2Nc3cccc4cccc(c34)NC2=O)cc1 (configuration not stated) | 10µM*
Cc1ccccc1Nc1cc2c(nc1-c1ccccc1)nc(C(=O)NCCN(C)C)n2C | 7.94µM*
CN(C)[C@H]1CCCCN(C(=O)c2coc(CN3CCOCC3)c2)C1 | -8.5%
COc1ccc(S(=O)(=O)N2CCC(c3nnc(-c4ccccc4C)o3)CC2)c(OC)c1 | -12.2%
COc1ccccc1-c1ccc2ncc(Nc3ccc(CCO)cc3)n2n1 | i
COc1ccccc1CC(=O)Nc1ccc2c(N3CCCCC3)ncnc2c1 | 14.1µM*
Cc1cc(C(=O)N2CCc3nn(Cc4ccccc4)c(=O)n3CC2)n(C)n1 | 2.9%
O=C(NCC1CN(C(=O)c2cccc(O)c2)CC12CN(c1ccccc1)C2)Nc1ccccc1 (configuration not stated) | -4.8%
O=[S+]([O-])(Nc1nncs1)c1ccc2c(c1)OCCN(Cc1ccccc1)C2 | i
COc1ccc(CN2CCc3nc(C(=O)NCCOc4ccccc4)oc3CC2)cn1 | i
CCOC(=O)Cc1ccc(NC(=O)NCc2cccn2Cc2ccccc2)cc1 | -28.3%
COC(=O)c1nc2n(n1)C(c1cc(OC)ccc1OC)C=C(c1ccc(Br)cc1)N2 (configuration not stated) | 10.6%
CCc1ccc(NC(=O)Cn2nnc(C(=O)NCc3ccc(C)cc3)c2N)cc1 | 10.6%
SMILES | Pf Dd2 inh
Cc1nc([C@H]2CCNC[C@H]2NC(=O)C2CC2)n[nH]1 | 2.2%
CCc1nn(CC(=O)NCc2ccccc2)c(=O)c2cccn12 | 6.5%
COCCCNC(=O)c1nc2nc(-c3ccccc3)c(Cl)cc2n1C | -27.4%[44.1 µM]
Cc1nc(Nc2ccc(Cl)cc2)cc(-c2ccccc2)n1 | 8.91µM*
CCCN1C(=O)c2[nH]nc(-c3ccc(F)cc3)c2C1c1ccc(O)c(OCC)c1 (configuration not stated) | i
CCOC(=O)C1(Cc2ccccc2C)CCCN(Cc2cnc(C)s2)C1 (configuration not stated) | 11.2µM*
CCCN(CCC)CCCNC(=O)Cn1ncc2c3ccccc3n(Cc3ccccc3F)c2c1=O | 5.01µM*
CC(C)c1cnc2c(c1SCC(=O)O)c(=O)n(C)c(=O)n2C | 27.9%
COCCNC(=O)[C@@]12CCCC[C@H]1N(CCC(C)C)C(=O)CC2 | 15.9%
CCn1c(C(=O)NCCc2ccc(S(N)(=O)=O)cc2)cc2sc(Cl)cc21 | -18.0%
Cc1noc(C2CC3(CCN(C(=O)Cn4c(=O)oc5ccccc54)CC3)CN2C)n1 (configuration not stated) | -29.3%
O=C(c1ccc(CSc2nc3ccncc3n2Cc2cccc(F)c2)cc1)N1CCCCCC1 | 8.91µM*
CCCCN(CC)CCNC(=O)C1CCCN(S(=O)(=O)c2cccc3nsnc23)C1 (configuration not stated) | i
CC(C)C[C@@H]1N[C@H](C(=O)NCC2CC2)Cc2cn(Cc3ccccn3)c3cccc1c23 | -23.4%[44.1 µM]
CCc1cccc(NC(=O)N2CC(c3nnc(-c4ccncc4)o3)C3(CCOCC3)C2)c1 (configuration not stated) | -7.2%
COC1C(=O)N(c2cccc(F)c2)C12CCN(C(=O)C(C)C)CC2 (configuration not stated) | -11.4%
CCn1ccc(C(=O)Nc2ccc3ncnc(N4CCCC4)c3c2)n1 | i
CCc1nccn1Cc1nnc(C2CC(N)C2)n1CCOC (configuration not stated) | -8.3%
CCOC(=O)c1c(NC(=O)COc2ccccc2)sc(C(C)=O)c1C | 14.7%
CCCN(C(=O)c1cc2ccc3cccnc3c2[nH]1)c1ccc(F)cc1 | -18.6%
CN1C(=O)CC(C(=O)O)C12CCN(Cc1cnn(-c3ccc(F)cc3)c1)CC2 (configuration not stated) | -3.3%
O=C(CC1C(=O)OCCN1Cc1ccccc1)Nc1ccc(F)cc1 (configuration not stated) | 45.4%
CC(=O)NCC(=O)N1Cc2ccccc2CC2(CCCN2C)C1 (configuration not stated) | 22.4%
COc1ccc(-n2c(C)nnc2SCc2nc(-c3ccc(OC)c(OC)c3)no2)cc1 | -2.7%
Cc1cc(Br)ccc1NC(=O)Cn1cc(S(=O)(=O)N2CCN(c3ccccc3F)CC2)c2ccccc2c1=O | 5.8%
SMILES | Pf Dd2 inh
O=C(Cn1cc(SCc2ccccc2F)c2ccccc21)N1CCCCCC1 | -19.6%
CCCCCC(=O)Nc1nc2c(s1)C[C@@H]1[C@](C)(CO)[C@H](O)CC[C@@]1(C)[C@@H]2CC(=O)NCc1cccnc1 | i
Cc1ccc(C2(O)CCN(CC(c3ccccc3)c3ccccc3)CC2)nc1 | 2.82µM*
Cc1ccc(CN[C@@H]2CO[C@H](CNC(=O)CC(C)(C)C)[C@H]2O)cc1 | i
O=C(O)c1ccc(-c2nnc3ccc(NC(=O)C4CCC4)cn23)cc1 | -11.1%
COc1ccc(F)cc1-c1ccc(C=O)cc1 | 3.0%[44.1 µM]
CC(C)c1ccc(NC(=O)Cc2ccc(NC(=O)N3CCCCc4ccccc43)cc2)cc1 | 35.4%
CCCCNC(=O)c1c(C)oc2ncn(CC(C)C)c(=O)c12 | i

Screening data (PubChem)
